# Test results reported in PubChem BioAssay.
# For part of these data: Entries with a potency or affinity are not part of this list. Calls of active or inactive are those of the source.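 Rule for the calls, unless noted: active = earlier screen potentiator hit that boosts the TRPC4 ion channel at some dose, with a dose response; inactive = no potentiation, no dose response, or not a prior hit.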
# Key:
# [1] = tested on: TRPC4 beta (transient receptor potential cation channel C4), mouse; assay: TRPC4 cation channel opening, retest – cell-based, Fluo4 calcium, HEK293 TRPC4beta/mu-opioid, duplicates, 10 µM, confirmation (AID 2426;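 active = fluorescence ratio normalized to control raised more than 50% in primary screen plus both repeat runs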;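 for activation: percent rise of integrated ratio over buffer wells lacking compound which define 0%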); details: Fluo4 calcium fluorescence, at 10 µM; stronger effect = higher value
# [2] = tested on: transient receptor potential cation channel C4 beta (TRPC4), mouse; assay: TRPC4 cation channel opening, second retest – cell-based, second round, Fluo4, HEK293 TRPC4beta/mu-opioid, 1 µM, confirmation (AID 2461;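 active = primary screen active and over 50% activation in each of two duplicate runs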;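 for activation: 0% = wells without test compound as baseline of integrated fluorescence ratio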); details: Fluo4 calcium fluorescence, at 1 µM; stronger effect = higher value
# [3] = tested on: TRPC4 (transient receptor potential cation channel C4 beta), mouse; assay: potentiation of DAMGO EC20 TRPC4 response – cell-based, second round, Fluo-4, HEK293 TRPC4beta/mu-opioid, 1 µM, confirmation (AID 2554;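 active = primary screen hit whose fluorescence ratio, in both repeats, exceeds the weak agonist control mean by 3 SD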); details: DAMGO EC20, Fluo-4 calcium flux, at 1 µM; stronger effect = higher value
# [4] = tested on: TRPC4 beta (transient receptor potential cation channel C4), mouse; assay: potentiation of DAMGO EC20 TRPC4 response – cell-based, Fluo-4, HEK293 TRPC4beta/mu-opioid, confirmation (AID 2555;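 active = primary screen hit whose calcium fluorescence ratio, in both repeats, exceeds the weak agonist control mean by 3 SD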); details: DAMGO EC20, Fluo-4 calcium flux, at 10 µM; stronger effect = higher value
# [5] = target: Short transient receptor potential channel 4 (Mus musculus) (UniProt Q9QUQ5); assay: blockers of DAMGO-evoked TRPC4 calcium flux – cell-based, Fluo4, HEK293 TRPC4beta/mu-opioid, confirmation (AID 2636;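 active = calcium signal cut by more than 3 SD below the full-agonist control yet still positive, in both repeats and the earlier primary screen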); details: at 10 µM; stronger effect = higher value
# Short transient receptor potential channel 4 (Mus musculus), sequence (Q9QUQ5 whole entry, looked up): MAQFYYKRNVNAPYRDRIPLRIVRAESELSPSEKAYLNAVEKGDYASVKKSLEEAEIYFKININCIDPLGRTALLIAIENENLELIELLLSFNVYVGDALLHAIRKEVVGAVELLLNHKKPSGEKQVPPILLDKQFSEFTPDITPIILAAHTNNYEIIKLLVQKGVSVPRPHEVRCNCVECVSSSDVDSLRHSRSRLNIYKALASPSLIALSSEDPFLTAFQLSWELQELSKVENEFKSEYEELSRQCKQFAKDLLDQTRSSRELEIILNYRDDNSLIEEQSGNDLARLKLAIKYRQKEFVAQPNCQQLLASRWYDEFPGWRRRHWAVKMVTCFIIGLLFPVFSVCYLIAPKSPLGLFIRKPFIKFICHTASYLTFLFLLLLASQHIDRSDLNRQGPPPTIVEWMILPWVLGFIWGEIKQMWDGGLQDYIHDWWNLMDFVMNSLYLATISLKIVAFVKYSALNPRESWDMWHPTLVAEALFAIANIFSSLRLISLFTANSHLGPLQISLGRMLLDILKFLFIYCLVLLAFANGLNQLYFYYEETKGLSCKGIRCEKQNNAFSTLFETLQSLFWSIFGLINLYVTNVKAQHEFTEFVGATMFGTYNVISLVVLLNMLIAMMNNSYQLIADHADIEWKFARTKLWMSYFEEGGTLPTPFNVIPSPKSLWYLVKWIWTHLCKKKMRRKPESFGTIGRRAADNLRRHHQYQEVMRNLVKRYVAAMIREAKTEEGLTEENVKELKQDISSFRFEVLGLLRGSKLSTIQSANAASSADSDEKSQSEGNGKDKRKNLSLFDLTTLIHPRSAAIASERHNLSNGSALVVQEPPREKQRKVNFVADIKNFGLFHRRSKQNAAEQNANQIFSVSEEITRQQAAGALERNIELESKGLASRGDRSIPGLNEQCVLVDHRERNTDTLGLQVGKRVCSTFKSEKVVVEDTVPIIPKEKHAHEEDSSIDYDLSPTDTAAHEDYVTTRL
# [6] = target: Short transient receptor potential channel 4 (Mus musculus) (UniProt Q9QUQ5); assay: blockers of DAMGO-evoked TRPC4 calcium flux – cell-based, second round, Fluo4, HEK293 TRPC4beta/mu-opioid, 1 µM, confirmation (AID 2637;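 active = calcium signal ratio cut to more than 3 SD under the fully stimulated control mean yet still positive, in both repeats and the primary screen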); details: at 1 µM; stronger effect = higher value
# [7] = target: Short transient receptor potential channel 4 (Mus musculus) (UniProt Q9QUQ5); assay: potentiation of DAMGO-evoked TRPC4 calcium signal – cell-based, HEK293 TRPC4/mu-opioid, Fluo-4 calcium, EC20 DAMGO, dose response (AID 434941);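 note: calcium entry triggered by an EC20 dose of DAMGO at the co-expressed mu-opioid receptor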
# [8] = target: Short transient receptor potential channel 4 (Mus musculus) (UniProt Q9QUQ5); assay: block of DAMGO-driven TRPC4 calcium entry – cell-based, HEK293 TRPC4/mu-opioid, Fluo-4 calcium, dose response (AID 434942;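 active = primary screen inhibitor hit that blocks the TRPC4 channel at some tested dose, yielding a dose curve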)
# [9] = target: Short transient receptor potential channel 6 (Mus musculus) (UniProt Q61143); assay: TRPC6 blockade by TRPC4 inhibitor hits – cell-based, HEK293, membrane potential dye, duplicate, selectivity assay for TRPC4 inhibitor project, confirmation (AID 434948;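 active = active in primary screen and both duplicates, each dropping signal beyond three positive-control SD with fluorescence still positive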); details: HEK293 TRPC6, membrane potential dye fluorescence, at 10 µM, stimulated with maximal-effect acetylcholine; stronger effect = higher value
# Short transient receptor potential channel 6 (Mus musculus), sequence (Q61143 whole entry, looked up): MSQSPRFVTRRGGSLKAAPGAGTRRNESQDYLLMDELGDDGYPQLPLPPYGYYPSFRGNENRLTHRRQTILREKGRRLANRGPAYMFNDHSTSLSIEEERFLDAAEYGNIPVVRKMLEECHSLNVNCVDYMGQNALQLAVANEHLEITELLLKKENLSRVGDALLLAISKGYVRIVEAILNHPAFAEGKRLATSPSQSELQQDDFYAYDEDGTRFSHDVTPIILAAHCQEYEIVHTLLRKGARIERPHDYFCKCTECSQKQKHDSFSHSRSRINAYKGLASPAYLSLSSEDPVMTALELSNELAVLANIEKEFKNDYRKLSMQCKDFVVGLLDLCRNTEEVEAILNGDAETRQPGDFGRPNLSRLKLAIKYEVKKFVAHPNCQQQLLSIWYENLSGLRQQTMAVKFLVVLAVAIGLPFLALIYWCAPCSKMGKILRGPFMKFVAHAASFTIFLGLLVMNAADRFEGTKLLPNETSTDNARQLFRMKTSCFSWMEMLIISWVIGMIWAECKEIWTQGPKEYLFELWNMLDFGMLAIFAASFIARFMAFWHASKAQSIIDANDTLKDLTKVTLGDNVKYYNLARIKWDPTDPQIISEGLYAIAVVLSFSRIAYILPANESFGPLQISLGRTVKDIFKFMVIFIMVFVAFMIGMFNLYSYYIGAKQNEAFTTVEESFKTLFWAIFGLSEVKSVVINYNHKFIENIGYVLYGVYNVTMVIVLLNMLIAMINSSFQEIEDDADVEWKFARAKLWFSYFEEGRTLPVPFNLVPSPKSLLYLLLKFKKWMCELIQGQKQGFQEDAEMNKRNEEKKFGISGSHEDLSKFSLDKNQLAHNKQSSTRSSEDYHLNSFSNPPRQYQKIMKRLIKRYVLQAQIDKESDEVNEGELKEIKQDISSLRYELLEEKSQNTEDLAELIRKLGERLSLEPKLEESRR
# [10] = target: Short transient receptor potential channel 6 (Mus musculus) (UniProt Q61143); assay: TRPC6 opening by TRPC4 activator hits – cell-based, HEK293, membrane potential dye, duplicate, selectivity assay for TRPC4 activator project, confirmation (AID 434950;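 active = membrane potential signal rise above negative control mean plus 3 SD in both duplicates, also active in the earlier TRPC4 screen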;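 for activation: 0% = buffer only wells and 100% = acetylcholine maximal-effect wells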); details: HEK293 TRPC6, membrane potential fluorescence, at 10 µM; activation: stronger effect = higher value; outcome: activation
# [11] = target: Short transient receptor potential channel 6 (Mus musculus) (UniProt Q61143); assay: positive modulators of mouse TRPC6 channel – HEK293 cells, membrane potential dye, duplicate, selectivity assay for TRPC4 potentiator project, confirmation (AID 434952;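 active = compound raising the membrane signal above positive-control mean plus 3 SD in both repeats, and a primary screen hit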); details: HEK293 TRPC6, membrane potential dye fluorescence, at 10 µM, maximal acetylcholine added after compound; stronger effect = higher value
# [12] = target: Short transient receptor potential channel 4 (Mus musculus) (UniProt Q9QUQ5); assay: calcium flux activators in TRPC4/5HT1a cells, counter-screen for TRPC4 activator project, cell-based, second counter screen, HEK293 TRPC4/5HT1a, Fluo-4 (AID 434977;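 active = calcium signal rise above buffer-control mean plus 5 SD in both duplicates, and also a hit in the primary screen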;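 for activation: plate controls were assay buffer for no effect and maximal serotonin response for full effect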); details: Fluo-4 calcium flux, at 10 µM; stronger effect = higher value
# [13] = serotonin-gated TRPC4 signal block – cell-based, second counter screen, HEK293 TRPC4/5HT1a, Fluo-4, counter-screen for TRPC4 inhibitor project, confirmation (AID 434978;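 active = primary screen active whose calcium signal fell more than 3 SD beyond the full-serotonin control mean in both duplicate plates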;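 note: serotonin given first at submaximal then at maximal dose after compound preincubation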); details: Fluo-4 calcium flux, at 10 µM, serotonin added to trigger calcium flux; stronger effect = higher value
# [14] = tested on: TRPC4 (mouse), co-expressed with 5HT1a in HEK293; assay: enhancement of serotonin-evoked TRPC4 response – cell-based, second counter screen, HEK293 TRPC4/5HT1a, Fluo-4, counter-screen for TRPC4 potentiator project, confirmation (AID 434979;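 active = signal rise over 3 SD above mean of control wells given weak agonist, in both repeats and first screen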); details: Fluo-4 calcium flux, at 10 µM, serotonin added at its EC20 dose; stronger effect = higher value
# [15] = nonspecific calcium rise without TRPC4 – cell-based, HEK293 mu-opioid receptor line, counter-screen for TRPC4 activator project, confirmation (AID 449723;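 active = hit in primary screen, with calcium signal over 5 SD above buffer well mean in both duplicates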;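 note: counter screen cells carry the mu-opioid receptor alone and lack TRPC4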); details: HEK293 mu-opioid cells, Fluo-4 calcium fluorescence, at 10 µM; stronger effect = higher value
# [16] = nonspecific potentiation of DAMGO calcium response – cell-based, HEK293 mu-opioid receptor line, counter-screen for TRPC4 allosteric potentiator project, confirmation (AID 449724;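 active = calcium signal rise more than 3 SD above the low-dose agonist control mean, in both duplicate plates and the primary screen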;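 note: HEK293 cells carrying mu-opioid receptor only with no TRPC4 channel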); details: HEK293 mu-opioid receptor cells, Fluo-4 calcium flux, at 10 µM, compound added before EC20 DAMGO stimulus; stronger effect = higher value
structure (smiles),measurement,setting,value
CCCCCc1c(O)nc(SCCN(C)C)[nH]c1=O,activation,[1],63% (active)
same,outcome,[2],inactive
same,outcome,[3],inactive
same,outcome,[4],inactive
same,outcome,[5],inactive
same,outcome,[6],inactive
same,outcome,[7],inactive
same,outcome,[8],inactive
same,outcome,[9],inactive
same,outcome,[10],inactive
same,outcome,[11],inactive
same,activation,[12],15.6% (active)
same,outcome,[13],inactive
same,outcome,[14],inactive
same,outcome,[15],inactive
same,outcome,[16],inactive
COc1cccc(CN2CCNC(=O)C2CC(=O)N(C)CCc2ccccn2)c1OC (stereo not given),activation,[1],138% (active)
same,outcome,[2],inactive
same,outcome,[3],inactive
same,outcome,[4],inactive
same,outcome,[5],inactive
same,outcome,[6],inactive
same,outcome,[7],inactive
same,outcome,[8],inactive
same,outcome,[9],inactive
same,outcome,[10],inactive
same,outcome,[11],inactive
same,activation,[12],52.1% (active)
same,outcome,[13],inactive
same,outcome,[14],inactive
same,outcome,[15],inactive
same,outcome,[16],inactive
Cn1c(N2CCN(C(=O)Nc3ccc(C(F)(F)F)cc3)CC2)nc2ccccc21,activation,[1],81% (active)
same,outcome,[2],inactive
same,outcome,[3],inactive
same,outcome,[4],inactive
same,outcome,[5],inactive
same,outcome,[6],inactive
same,outcome,[7],inactive
same,outcome,[8],inactive
same,outcome,[9],inactive
same,outcome,[10],inactive
same,outcome,[11],inactive
same,activation,[12],31.2% (active)
same,outcome,[13],inactive
same,outcome,[14],inactive
same,outcome,[15],inactive
same,outcome,[16],inactive
CCCN(CCC)CCCNC(=O)CNC(=O)c1nn(-c2ccc(OC)cc2)c(=O)c2ccccc12,activation,[1],65% (active)
same,outcome,[2],inactive
same,outcome,[3],inactive
same,outcome,[4],inactive
same,outcome,[5],inactive
same,outcome,[6],inactive
same,outcome,[7],inactive
same,outcome,[8],inactive
same,outcome,[9],inactive
same,outcome,[10],inactive
same,outcome,[11],inactive
same,activation,[12],24.9% (active)
same,outcome,[13],inactive
same,outcome,[14],inactive
same,outcome,[15],inactive
same,outcome,[16],inactive
COc1ccc(C(CNC(=O)c2ccc3c(c2)OCCO3)N(C)C)cc1 (stereo not given),activation,[1],153% (active)
same,activation,[2],123% (active)
same,outcome,[3],inactive
same,outcome,[4],inactive
same,outcome,[5],inactive
same,outcome,[6],inactive
same,outcome,[7],inactive
same,outcome,[8],inactive
same,outcome,[9],inactive
same,activation,[10],49% (active)
same,outcome,[11],inactive
same,outcome,[12],inactive
same,outcome,[13],inactive
same,outcome,[14],inactive
same,outcome,[15],inactive
same,outcome,[16],inactive
COCCn1nnnc1C(c1cc2ccc(OC)cc2[nH]c1=O)N1CCN(C2CCCCC2)CC1 (stereo not given),activation,[1],133% (active)
same,outcome,[2],inactive
same,outcome,[3],inactive
same,outcome,[4],inactive
same,outcome,[5],inactive
same,outcome,[6],inactive
same,outcome,[7],inactive
same,outcome,[8],inactive
same,outcome,[9],inactive
same,activation,[10],37.5% (active)
same,outcome,[11],inactive
same,activation,[12],13.6% (active)
same,outcome,[13],inactive
same,outcome,[14],inactive
same,outcome,[15],inactive
same,outcome,[16],inactive
CC1CN(C)C(C)c2c1oc1ccc(N)cc21 (stereo not given),activation,[1],226% (active)
same,activation,[2],73% (active)
same,outcome,[3],inactive
same,outcome,[4],inactive
same,outcome,[5],inactive
same,outcome,[6],inactive
same,outcome,[7],inactive
same,outcome,[8],inactive
same,outcome,[9],inactive
same,outcome,[10],inactive
same,outcome,[11],inactive
same,outcome,[12],inactive
same,outcome,[13],inactive
same,outcome,[14],inactive
same,outcome,[15],inactive
same,outcome,[16],inactive
O=C(O)c1ccc(-c2ccc(/C=N/Nc3ccc([N+](=O)[O-])cc3)o2)cc1,activation,[1],120% (active)
same,outcome,[2],inactive
same,outcome,[3],inactive
same,potentiation,[4],11% (active)
same,outcome,[5],inactive
same,outcome,[6],inactive
same,outcome,[7],inactive
same,outcome,[8],inactive
same,outcome,[9],inactive
same,activation,[10],442% (active)
same,outcome,[11],inactive
same,activation,[12],111% (active)
same,outcome,[13],inactive
same,outcome,[14],inactive
same,activation,[15],106% (active)
same,outcome,[16],inactive
COc1ccc(C(=O)C2CCCN(C3Cc4ccccc4C3)C2)cc1OC (stereo not given),activation,[1],128% (active)
same,outcome,[2],inactive
same,outcome,[3],inactive
same,outcome,[4],inactive
same,outcome,[5],inactive
same,outcome,[6],inactive
same,outcome,[7],inactive
same,outcome,[8],inactive
same,outcome,[9],inactive
same,activation,[10],81.5% (active)
same,outcome,[11],inactive
same,activation,[12],110% (active)
same,outcome,[13],inactive
same,outcome,[14],inactive
same,outcome,[15],inactive
same,outcome,[16],inactive
CN(C)CCNC(=O)c1scc2c1CCCC2,outcome,[1],inactive
same,outcome,[2],inactive
same,outcome,[3],inactive
same,outcome,[4],inactive
same,outcome,[5],inactive
same,outcome,[6],inactive
same,outcome,[7],inactive
same,outcome,[8],inactive
same,outcome,[9],inactive
same,activation,[10],41.5% (active)
same,outcome,[11],inactive
same,activation,[12],19.6% (active)
same,outcome,[13],inactive
same,outcome,[14],inactive
same,outcome,[15],inactive
same,outcome,[16],inactive
CCCN(CCC)CCCNC(=O)c1ccc2c(Cl)c3c(nc2c1)CCC3,activation,[1],90% (active)
same,activation,[2],89% (active)
same,outcome,[3],inactive
same,outcome,[4],inactive
same,outcome,[5],inactive
same,outcome,[6],inactive
same,outcome,[7],inactive
same,outcome,[8],inactive
same,outcome,[9],inactive
same,activation,[10],27% (active)
same,outcome,[11],inactive
same,activation,[12],105% (active)
same,outcome,[13],inactive
same,outcome,[14],inactive
same,outcome,[15],inactive
same,outcome,[16],inactive
COc1ccc(C(CNC(=O)C(Cc2ccccc2)NC(N)=O)N(C)C)cc1 (stereo not given),activation,[1],92% (active)
same,activation,[2],90% (active)
same,outcome,[3],inactive
same,outcome,[4],inactive
same,outcome,[5],inactive
same,outcome,[6],inactive
same,outcome,[7],inactive
same,outcome,[8],inactive
same,outcome,[9],inactive
same,activation,[10],32% (active)
same,outcome,[11],inactive
same,outcome,[12],inactive
same,outcome,[13],inactive
same,outcome,[14],inactive
same,outcome,[15],inactive
same,outcome,[16],inactive
CC1CCN(CCCNS(=O)(=O)c2cc(Br)cc3c2N(C(=O)C2CC2)CC3)CC1,activation,[1],91% (active)
same,activation,[2],63% (active)
same,outcome,[3],inactive
same,outcome,[4],inactive
same,outcome,[5],inactive
same,outcome,[6],inactive
same,outcome,[7],inactive
same,outcome,[8],inactive
same,outcome,[9],inactive
same,outcome,[10],inactive
same,outcome,[11],inactive
same,activation,[12],26.3% (active)
same,outcome,[13],inactive
same,outcome,[14],inactive
same,outcome,[15],inactive
same,outcome,[16],inactive
COC(=O)c1ccc(N2CCN(C)CC2)c(NC(=O)c2cccs2)c1,activation,[1],138% (active)
same,outcome,[2],inactive
same,outcome,[3],inactive
same,outcome,[4],inactive
same,outcome,[5],inactive
same,outcome,[6],inactive
same,outcome,[7],inactive
same,outcome,[8],inactive
same,outcome,[9],inactive
same,outcome,[10],inactive
same,outcome,[11],inactive
same,activation,[12],52.7% (active)
same,outcome,[13],inactive
same,outcome,[14],inactive
same,activation,[15],15.6% (active)
same,outcome,[16],inactive
CCN1CCN(c2ncnc3sc(C)c(-c4ccccc4)c23)CC1,activation,[1],107% (active)
same,outcome,[2],inactive
same,outcome,[3],inactive
same,outcome,[4],inactive
same,outcome,[5],inactive
same,outcome,[6],inactive
same,outcome,[7],inactive
same,outcome,[8],inactive
same,outcome,[9],inactive
same,outcome,[10],inactive
same,outcome,[11],inactive
same,outcome,[12],inactive
same,outcome,[13],inactive
same,outcome,[14],inactive
same,outcome,[15],inactive
same,outcome,[16],inactive
